Screening data as filed in PubChem.
Sampled rows, rich in hits. Any-hit rate of the full collection: about 4%.
HIF-2a inh: HIF-2a reporter inhibitors, primary screen, luminescence, 786-0 RCC cells. inhibition, % at 18.8 µM. 0.72% of 360,000 active. 786-0 RCC cells HIF-2a reporter, luciferase luminescence, overnight. AID 624352, 2012;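 active means inhibition of the luminescence signal of 40% or more relative to plate controls, in a single-dose primary screen at 18.75 µM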
TWEAK Fn14 block: inhibitors of TWEAK-Fn14 signaling, primary screen, luciferase reporter cells, uHTS; TWEAK-stimulated Fn14 reporter cells, luciferase luminescence, 8 h; inhibition, % at 10 µM; 2% of 360,000 active; in the data active means inhibition above about 50%
TROY signal inh: inhibitors of TROY-driven NF-kB signaling, primary screen, Q293 LMP1-TROYcd cells, NF-kB luciferase, uHTS; Q293 LMP1-TROYcd NF-kB luciferase reporter, 4 h; inhibition, % at 10 µM; 0.98% of 360,000 active;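 active means compounds whose plate-normalised and pattern-corrected inhibition of the luciferase reporter signal at the single screening dose is 50% or more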
CF NFkB inh: inhibitors of PAF-induced NF-kB signaling, primary screen, cell-based, GFP fluorescence, uHTS; KKLEB NF-kB-GFP reporter, GFP fluorescence overnight; inhibition, % at 5 µM; 0.86% of 360,000 active; AID 588850, 2011;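 active means at least 50% inhibition at 5 µM, scaled per plate between neutral and stimulator controls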;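 further: PAF is a Pseudomonas aeruginosa culture filtrate used as stimulus; plate controls were PAF-stimulated DMSO wells for no effect and unstimulated DMSO wells for full effect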
Peg3 promoter: Peg3 promoter-driven luciferase inhibitors, primary screen, cell-based, HeLa, luciferase luminescence | HeLa PEG-Prom luciferase reporter, overnight | inhibition, % at 20 µM | 1.7% of 360,000 active;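 active means inhibition of at least 50% at 20 µM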
KKLEB cytotox: cytotoxicity in KKLEB CF airway cells, primary screen, cytotoxicity control for CF NF-kB inhibitor project, cell-based, uHTS, fluorescence assay plates | KKLEB CF airway cells viability, ATPlite luminescence, overnight; hits give low values; cells stimulated with P. aeruginosa culture filtrate | activity change (cytotoxicity), % at 5 µM | 0.36% of 360,000 active | AID 602141, 2011;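 active means corrected activity change at or below -50% at 5 µM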
* = called active by the depositor; . = not tested or not shown.

SMILES	HIF-2a inh	TWEAK Fn14 block	TROY signal inh	CF NFkB inh	Peg3 promoter	KKLEB cytotox
COC(=O)c1ccc(C(=O)OC)c(NC(=O)N2c3ccccc3Sc3ccccc32)c1	12	-34	0	54*	16	-54*
CC(=O)Oc1ccccc1N(C(C)=O)S(=O)(=O)c1ccc2ccccc2c1	-16	6	-6	2	-17	20
COc1ccc(-c2ccc3[nH]c4c(c3c2)CCN2C[C@@H]([C@H](C)OC(=O)Nc3cc(Cl)cc(Cl)c3)[C@@H](N(C)C(=O)Nc3cc(Cl)cc(Cl)c3)C[C@@H]42)cc1	27	40	5	17	33	-7
CC(C)(C)OC(=O)[C@H](Cc1ccccc1)NC(=O)c1[nH]cnc1C(=O)Nc1cccc(Cl)c1	18	14	-10	22	32	-18
Cc1ccc(-c2cc(C(=O)N/N=C/c3c(C)nn(-c4ccccc4)c3C)n[nH]2)s1	-11	51*	28	57*	3	-23
Cn1nc(C(C)(C)C)cc1C(=O)N1CCCCC1c1cc(C(=O)Nc2ccccc2)no1 (stereo not given)	7	18	-7	18	12	-10
O=C(Cc1ccc(F)cc1)Nc1nc(-c2ccc(F)c(F)c2)cs1	-92	45	75*	-30	-21	12
COc1ccc(NS(=O)(=O)c2ccc(NC(=O)Cc3cccs3)cc2)cc1	19	38	65*	1	-24	-1
O=C(NC(=S)Nc1nc2ccc(F)cc2s1)c1ccco1	-212	-4	26	-20	-166	-71*
CC(C)Oc1ccc(F)cc1-c1cc(C(=O)Nc2ccc(C(C)(C)C)cc2)[nH]n1	-4	-24	-17	-11	9	-6
CCc1nc2ccc(C(=O)NC3CCN(Cc4ccccc4)CC3)cn2c1N(C)Cc1cccs1	10	-4	11	13	26	-11
CNc1nnc(SCC(=O)c2c(N)n(C3CC3)c(=O)[nH]c2=O)s1	3	11	-12	-6	10	5
Cc1[nH][nH]c(=O)c1C(c1c(C)[nH][nH]c1=O)c1cn(Cc2ccc(F)cc2)c2ccccc12	11	14	15	15	64*	-14
Cc1ccc(-c2onc(C)c2C)cc1S(=O)(=O)N1CCOc2ccccc21	14	64*	44	-4	52*	-6
O=C(C1CCCN(S(=O)(=O)c2cccc3nsnc23)C1)N1CC=C(c2ccccc2)CC1 (stereo not given)	11	51*	27	9	23	-4
CN(C(=O)CSc1nc2ccccc2o1)C1CCCCC1	-230	4	-46	16	-256	-3
Cc1ccc(/C=C/C(=O)Nn2cnnc2)cc1	-7	57*	-12	18	42	-10
CCOC(=O)C1(CCCc2ccccc2)CCN(C2CCSCC2)CC1	6	55*	2	30	7	-27
CC1CCc2ccccc2N1CC(=O)Nc1cccc(S(=O)(=O)N2CCCC2)c1 (stereo not given)	11	0	16	14	14	6
Cc1cccnc1C1=NOC(Cc2ccccc2)C(=O)N1Cc1ccc(F)cc1 (stereo not given)	1	19	-61	37	8	-26
CCOC(=O)C1=C(COC(=O)C2CC(=O)N(c3ccccc3F)C2)NC(=O)NC1C (stereo not given)	12	-1	-3	18	6	3
Cc1ccc(S(=O)(=O)Nc2ccc(Br)cc2C(NCC(=O)O)c2ccccc2)cc1 (stereo not given)	20	12	0	24	10	8
COc1ccc(NC(=O)c2ccc(-c3ccccc3)cc2)cc1NS(=O)(=O)c1ccc(F)cc1	-6	62*	31	7	15	0
O=C(c1ccc2c(=O)n(Cc3ccc(Cl)cc3)c(=S)[nH]c2c1)N1CCOCC1	38	75*	44	-6	44	-1
CCCC(C(=O)NCc1ccco1)N(CC1CCCO1)C(=O)CNS(=O)(=O)c1ccc(F)cc1 (stereo not given)	14	-4	-19	10	21	1
COc1ccc(S(=O)(=O)Nc2cc(C(C)C)c(O)cc2C)cc1	4	-2	-2	4	4	1
